Laboratory results from PubChem BioAssay AID624256 (NMMLSC, 2012).
The whole screen tested about 360,000 compounds, of which about 3,700 (1%) were called active. Not shown: some 2% with an inconclusive outcome. The sample holds actives, similar compounds and a random draw of the others, so the mix is not that of the screen.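 Rule for the calls: active = normalized GFP-positive differentiation at or above the plate's own cutoff, the solvent-only control mean plus 3 SD; inconclusive = no clear call, values can overlap the other calls; inactive = the rest.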

Assay: HoxA9-arrested leukemia cell differentiation promoters – flow cytometry, MLPCN library, primary screen (AID 624256);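 for GFP+ MAC1+ double positive: cells exposed to compound for four days before flow analysis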;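 for normalized GFP-positive differentiation: cells exposed to compound for four days before flow analysis; 0% = DMSO wells and 100% = fulvestrant positive control at 5 µM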
Details: ER-HoxA9 myeloid progenitors, lysozyme-GFP differentiation, at 10 µM; GFP+ MAC1+ double positive: measured here: differentiation confirmed by MAC1 staining, stronger effect = higher value; normalized GFP-positive differentiation: stronger effect = higher value

Row | SMILES | GFP+ MAC1+ double positive | outcome | normalized GFP-positive differentiation
1 | N#CC1=C(N)Oc2c(sc3ccccc23)C1c1ccco1 (stereo not drawn) | 2.5% |  | 197% (active)
2 | CCOC(=O)C1CCCN(C(=O)c2cccc3ccccc23)CC1 (stereo not drawn) | 1.7% | inactive | 
3 | CN(C(=O)c1cccc([N+](=O)[O-])c1)c1ccccc1C(=O)NCc1ccccc1 | 2.5% |  | 45.3% (active)
4 | COc1ccc(CNC(=O)c2nnn(CC(=O)Nc3cc(C)cc(C)c3)c2N)cc1 | 0.5% | inactive | 
5 | CC(C)NC(=O)C1(C)CCCCN1Cc1cccc(C(F)(F)F)c1 (stereo not drawn) | 1.4% | inactive | 
6 | Cc1ccc2nc(NC(=O)CSc3nc(=O)n(CCCN(C)C)c4c3CCC4)sc2c1 | 1.3% | inactive | 
7 | O=C(NC(c1ccc(-c2ccccc2)cc1)c1cnccn1)C1CCN(CCOc2ccc(Cl)cc2Cl)CC1 (stereo not drawn) | 1.7% | inactive | 
8 | Cc1c(C(=O)NCC2CC2)sc(=O)n1Cc1cccc(F)c1 | 4.3% | inactive | 
9 | CN(Cc1cn(Cc2ccc(C(F)(F)F)cc2)nn1)C1CN(Cc2cn(Cc3ccc(C(F)(F)F)cc3)nn2)S(=O)(=O)C1 (stereo not drawn) | 1.6% | inactive | 
10 | Cc1cccc(CC2(O)C(=O)Nc3ccccc32)n1 (stereo not drawn) | 29.8% |  | 367% (active)
11 | Cc1cc(=O)oc(C)c1C(=O)NCCN(C)Cc1ccccc1 | 0.6% | inactive | 
12 | Fc1cccc(Cl)c1COc1ccc(-c2nnco2)cc1 | 1.8% | inactive | 
13 | COc1ccc(/C=C/C(=O)c2c(O)cc(OC)cc2OC)cc1 | 1.7% | inactive | 
14 | COc1cc(N=Cc2c(O)c3ccccc3oc2=O)c(OC)cc1Cl | 12% |  | 239% (active)
15 | COC(=O)Cc1ccc(NC(=S)NCc2ccco2)cc1 | 0.6% | inactive | 
16 | COc1cc(/C=C2/C(=O)NN(c3ccc(F)cc3)C2=O)cc([N+](=O)[O-])c1O | 0.5% | inactive | 
17 | CC1=C(C(=O)N(C(C)C)C(C)C)CC(CC(=O)NCCCCc2ccccc2)C(=O)N1CCC1=CCCCC1 (stereo not drawn) | 1% | inactive | 
18 | COc1ccc(C(C(=O)Nc2c(C)cccc2C)N2CCN(c3ccc(C)cc3)CC2)cc1 (stereo not drawn) | 2% | inactive | 
19 | CO[C@@H]1CN(C)C(=O)c2cc(NC(=O)Nc3cc(F)ccc3F)ccc2OC[C@H](C)N(C(=O)c2ccccn2)C[C@@H]1C | 1.3% | inactive | 
20 | COC(=O)C[C@@H]1C=C[C@@H](NS(=O)(=O)c2cccc(OC)c2)[C@@H](CO)O1 | 1.6% | inactive | 
21 | O=C(NCc1cccnc1)c1cc(C2CCCCN2C(=O)CCc2ccccc2)on1 (stereo not drawn) | 0.7% | inactive | 
22 | CN(C)N1C(N)=C(C#N)C(c2ccc(Br)cc2)C2=C1CCCC2=O (stereo not drawn) | 0.4% | inactive | 
23 | Fc1ccc(-c2ccc(NCCN3CCOCC3)nn2)cc1 | 0.2% | inactive | 
24 | C[C@H](NC(=O)c1nc[nH]c1C(=O)NCC(=O)OC(C)(C)C)C(=O)OCc1ccccc1 | 0.8% | inactive | 
25 | O=S1(=O)CC(N2CCN(Cc3ccccc3F)CC2)CN1Cc1cn(Cc2cccc(C(F)(F)F)c2)nn1 (stereo not drawn) | 1% | inactive | 
26 | Cc1cc2nc(-c3ccc(F)cc3)c(Cc3ccsc3)n2c(C)c1Br | 1.3% | inactive | 
27 | COc1ccc(/C=C2\SC(=S)N(CCC(=O)N3CCOCC3)C2=O)cc1OC | 0.9% | inactive | 

Row | SMILES | GFP+ MAC1+ double positive | outcome | normalized GFP-positive differentiation
28 | CC(C)C1Cc2[nH][nH]c(=O)c2C(c2ccc(Cl)cc2)O1 (stereo not drawn) | 1.1% | inactive | 
29 | CC1(C)OC(=O)C2=C(C[C@@H](C3CC3)O[C@H]2c2ccc(Cl)cc2)O1 | 1.4% | inactive | 
30 | COc1cccc(/C=C2\Sc3ccc(C(=O)NCC4CCCO4)cc3N(C)C2=O)c1 (stereo not drawn) | 3.7% | inactive | 
31 | Cc1cccc(-c2cnc(C(O)c3ccc4ccccc4c3)[nH]2)c1 (stereo not drawn) | 0.2% | inactive | 
32 | CCC1CCCCN1S(=O)(=O)Cc1ccccc1Cl (stereo not drawn) | 3% |  | 98.8% (active)
33 | O=C(CN1CCOC1=O)N1CCCC(Nc2ccc(F)c(F)c2)C1 (stereo not drawn) | 3.1% | inactive | 
34 | Cc1noc(C)c1COC(=O)c1cc2ccccc2cc1O | 1.2% | inactive | 
35 | COc1ccc(NC(=O)[C@H](NC(=O)[C@@H]2Cc3ccccc3CN2)c2ccccc2)cc1 | 3.2% | inactive | 
36 | CCCCCCc1cc2cc(-c3nnc(-c4ccccc4)o3)c(=O)oc2cc1O | 56.6% |  | 197% (active)
37 | Cc1cc(C)c(S(=O)(=O)NN=C2c3ccccc3[C@H]3Cc4csc[n+]4[C@@H]23)c(C)c1 | 1.3% | inactive | 
38 | O=C(Nc1cccc(F)c1)c1cc(-c2ccco2)nc2ccccc12 | 0.5% | inactive | 
39 | CCOC(=O)C(C(=O)c1ccccc1)C(c1ccccc1)c1nccc2ccccc12 (stereo not drawn) | 0.2% | inactive | 
40 | O=C(C[n+]1ccc2c(c1)nnn2-c1ccccc1)c1ccc(Cl)cc1 | 0.8% |  | 63.4% (active)
41 | CCCCn1c(N)c(N(CC)C(=O)c2ccc(N(C)S(=O)(=O)c3ccc(C)cc3)cc2)c(=O)[nH]c1=O | 1.1% | inactive | 
42 | CCOC(=O)C1=CCC(c2ccc(F)cc2)N(S(=O)(=O)c2ccc(C)cc2)C1 (stereo not drawn) | 0.9% | inactive | 
43 | CCCNC(=O)c1cc2c(c(-c3cccc(-c4ccc(C#N)cc4)c3)n1)[C@@H](CCO)N(C(=O)CC)C2 | 0.7% | inactive | 
44 | COc1ccc(C2C3=C(CCCC3=O)N(CC(=O)O)C3=C2C(=O)CCC3)cc1 | 17.3% |  | 322% (active)
45 | CCc1nc2oc3ccccc3c(=O)c2c(=O)n1Cc1ccc(OC)cc1 | 3.7% |  | 16.2% (active)
46 | Cc1ccc(NS(=O)(=O)c2cc3c(cc2Br)NC(=O)CO3)cc1C | 2.1% | inactive | 
47 | CCc1nc2c(OCC(=O)C(C)(C)C)cccn2c1N(C)C(=O)c1ccccc1F | 0.3% | inactive | 
48 | COc1cc(NC(=O)c2cccs2)ccc1NC(=O)c1ccccc1Cl | 0.6% | inactive | 
49 | COc1cccc(OC)c1C(=O)NC(=S)NCc1ccco1 | 0.3% | inactive | 
50 | Cc1ccc(C(=O)Nc2ncccc2C)cc1S(=O)(=O)N1CCOCC1 | 0.8% | inactive | 
51 | O=C1CCNCCN1[C@H](CO)Cc1ccccc1 | 1.1% | inactive | 
52 | COc1ccc(N(Cc2cc3ccc(C)cc3[nH]c2=O)S(=O)(=O)c2ccccc2)cc1 | 9.4% |  | 37.5% (active)
53 | CCC(=O)c1ccc(OCC(=O)OCC(=O)N2CCc3ccccc3C2)cc1 | 0.4% |  | 6.6% (active)
54 | O=C(Nc1cccc(Cc2ccccc2)c1)Nc1ccc2nc([C@@H]3O[C@H](CO)[C@@H](O)[C@H](O)[C@H]3O)[nH]c2c1 | 2.9% | inactive | 
